Inconclusive results are not listed. Calls of active or inactive are those of the source. Unless noted, the call rests on the fitted dose curve.

The nature of experiment [1]: qHTS assay to identify small molecule antagonists of the sonic hedgehog signaling (Shh) pathway (AID 1259369). Further: nearly all actives have a fitted effect of over 45% in size. Further: potency means the concentration at half of the fitted maximal effect. In outline: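 Screening used 3T3Gli1-Luc cells at 2,000 per well, compounds delivered in DMSO, and conditioned medium as agonist stimulus; plates incubated 24hr at 37 C and 5% CO2 before a 30min luciferase step.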
On the technique in general: qHTS replaces the single test concentration by a dilution series.

For experiment [2], the target named is Estrogen receptor beta (Homo sapiens) (UniProt Q92731). Put plainly: qHTS assay to identify small molecule antagonists of the estrogen receptor beta (ER-beta) signaling pathway (AID 1259378; active means well fitted inhibition curve with a large enough effect in the signal ratio in the repeat runs, not every such curve was filed as active; the % refers to the signal ratio). Put shortly:
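ER-beta-UAS-bla HEK293T (GripTite) cells in 2% charcoal-stripped FBS medium were preincubated 6 hr at 37C, dosed with compound, then stimulated with 1 nM E2 (final) for 16 hr; beta-lactamase reporter read by B/G FRET fluorescence after 2 hr substrate loading.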

Experiment [3] can be described thus: qHTS assay to identify small molecule agonists of the androgen receptor (AR) signaling pathway in the presence of an antagonist - cell viability counter screen (AID 1259379; active means well fitted curve in the direction sought with a large enough effect in the repeat runs; an effect the other way counts as inactive or inconclusive;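 further: MDA-kb2 human breast cancer cells carrying an MMTV luciferase reporter; series mostly up to about 92 µM; nearly all actives have a fitted effect of over 25% in size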). Put shortly:
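In MDA-kb2 cells (human breast carcinoma, MMTV-luciferase), compounds at 15 concentrations plus 3.0uM nilutamide; 16 hr, 37C, 0% CO2; CellTiter-Fluor fluorescence read for viability.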

A short description of experiment [4]: qHTS assay to identify small molecule agonists of the estrogen receptor beta (ER-beta) signaling pathway - cell viability counter screen (AID 1259380; active means well fitted curve in the direction sought with a large enough effect in the repeat runs; an effect the other way counts as inactive or inconclusive; further: nearly all actives have a fitted effect of over 30% in size). In outline:
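Viability of ER-beta-UAS-bla HEK293T cells was determined by CellTiter-Glo luminescence following 16 hr treatment with test compounds at 37C.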

The nature of experiment [5]: qHTS assay to identify small molecule antagonists of the estrogen receptor beta (ER-beta) signaling pathway - cell viability counter screen (AID 1259382; active means well fitted curve in the direction sought with a large enough effect in the repeat runs; an effect the other way counts as inactive or inconclusive; further: series mostly up to about 92 µM; nearly all actives have a fitted effect of over 55% in size). In outline:
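Tox21 10K library tested in qHTS format on ER-beta-bla HEK293T cells stimulated with 1nM E2; 16 hr treatment at 37C. Same-well CellTiter-Glo luminescence served as the cell viability measure.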

In experiment [6] the target is Estrogen receptor (Homo sapiens) (UniProt P03372). Put plainly: qHTS assay to identify small molecule agonists of the estrogen receptor alpha (ER-alpha) signaling pathway in the presence of an antagonist (AID 1259383). Further: top concentration of the series differs between compounds; nearly all actives have a fitted effect of over 15% in size. Put shortly:
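In VM7Luc4E2 cells, 4,000 per well, compounds at 15 concentrations were co-incubated 22hr at 37C with 10.0nM final ICI-182,780. Luminescence from the stably transfected 4×ERE-luciferase reporter was recorded 30min after ONE-Glo addition.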

Experiment [7] in a line: qHTS assay to identify small molecule agonists or antagonists of the thyroid stimulating hormone receptor (TSHR) signaling pathway - wild type cell line counter screen (AID 1259384). Put shortly: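 Wild-type HEK293 cells were plated 18 h at 37 C/5% CO2, pin-dosed with compound plus Ro20-1724 medium, held 30 min at room temperature, then given cAMP-d2 and anti-cAMP-cryptate; fluorescence was read after 1 h. Fifteen concentrations, triplicate.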

Experiment [8] deals with Thyrotropin receptor (Homo sapiens) (UniProt P16473). Put plainly: qHTS assay to identify small molecule antagonists of the thyroid stimulating hormone receptor (TSHR) signaling pathway (AID 1259385). Further: nearly all actives have a fitted effect of over 20% in size. Put shortly: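 TSHR-HEK293 cells were plated and held 18 h at 37C/5% CO2, then given compound plus Ro20-1724 and stimulated with TSH at 1.5 ng/mL final. After 30 min at room temperature, cAMP was detected with cAMP-d2/anti-cAMP-cryptate (1 h) by fluorescence.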
Thyrotropin receptor (Homo sapiens), sequence (P16473 whole entry, looked up): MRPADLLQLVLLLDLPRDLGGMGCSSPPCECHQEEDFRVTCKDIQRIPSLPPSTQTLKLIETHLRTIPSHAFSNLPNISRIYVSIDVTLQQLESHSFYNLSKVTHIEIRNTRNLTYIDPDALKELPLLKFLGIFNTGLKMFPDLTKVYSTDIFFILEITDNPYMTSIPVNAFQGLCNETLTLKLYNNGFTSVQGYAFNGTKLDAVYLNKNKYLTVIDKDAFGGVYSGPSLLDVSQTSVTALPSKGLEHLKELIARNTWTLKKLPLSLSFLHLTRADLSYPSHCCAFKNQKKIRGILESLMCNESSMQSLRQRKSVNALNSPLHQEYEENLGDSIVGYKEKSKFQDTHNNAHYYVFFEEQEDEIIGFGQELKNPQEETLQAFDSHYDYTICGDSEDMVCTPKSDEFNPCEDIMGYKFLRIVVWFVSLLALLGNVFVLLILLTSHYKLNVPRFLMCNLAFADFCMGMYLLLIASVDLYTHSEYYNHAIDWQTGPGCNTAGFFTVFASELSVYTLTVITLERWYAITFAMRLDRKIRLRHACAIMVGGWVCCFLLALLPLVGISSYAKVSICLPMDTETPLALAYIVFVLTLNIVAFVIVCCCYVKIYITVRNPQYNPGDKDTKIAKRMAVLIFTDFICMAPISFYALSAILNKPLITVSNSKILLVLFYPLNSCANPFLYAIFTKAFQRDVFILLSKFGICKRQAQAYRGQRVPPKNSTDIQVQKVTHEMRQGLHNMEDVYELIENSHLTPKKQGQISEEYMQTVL

Experiment [9] can be described thus: qHTS assay to identify small molecule agonists of the estrogen receptor alpha (ER-alpha) signaling pathway in the presence of an antagonist - cell viability counter screen (AID 1259386; active means well fitted curve in the direction sought with a large enough effect in the repeat runs; an effect the other way counts as inactive or inconclusive;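 further: series mostly up to about 92 µM; cells exposed to compounds for 22 h at 37 °C before the viability read; nearly all actives have a fitted effect of over 30% in size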). In outline: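 Fluorescent CellTiter-Fluor viability signal from VM7Luc4E2 cells, with the reagent added during the final hour of a 22hr compound exposure at 37C in the presence of 10.0nM ICI-182,780.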

In experiment [10] the target is Progesterone receptor (Homo sapiens) (UniProt P06401). Put plainly: qHTS assay to identify small molecule agonists of the progesterone receptor (PR) signaling pathway (AID 1346784). Further: nearly all actives have a fitted effect of over 30% in size. In outline:
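Fluorescence from LiveBLAzer B/G FRET substrate cleavage (2 hr, RT) reported PR activation in PR-UAS-bla HEK 293T cells treated 16 hr at 37C/5% CO2 with compounds; medium contained 2% charcoal-stripped FBS.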

Experiment [11] has the same target. Briefly: qHTS assay to identify small molecule antagonists of the progesterone receptor (PR) signaling pathway (AID 1346795; active means well fitted inhibition curve with a large enough effect in the signal ratio in the repeat runs, not every such curve was filed as active; the % refers to the signal ratio). Put shortly:
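Fluorescence intensity measured 2 hr after adding beta-lactamase FRET substrate to PR-UAS-bla HEK293T cells that had been co-treated 16 hr with compound and 1 nM R5020 (final concentration) in 2% charcoal-stripped FBS.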

Experiment [12] can be described thus: qHTS assay to identify small molecule antagonists of the progesterone receptor (PR) signaling pathway - cell viability counter screen (AID 1346798; active means well fitted curve in the direction sought with a large enough effect in the repeat runs; an effect the other way counts as inactive or inconclusive; further: series mostly up to about 92 µM; nearly all actives have a fitted effect of over 50% in size). Put shortly: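 CellTiter-Glo luminescence; PR-UAS-bla HEK293T, 3,000 cells/well; compound + R5020, 16 hr, 37C/5% CO2; 30 min RT before read.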
A short description of experiment [13]: qHTS assay to identify small molecule agonists of the progesterone receptor (PR) signaling pathway - cell viability counter screen (AID 1346799). Further: nearly all actives have a fitted effect of over 45% in size. Put shortly: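 In parallel with the beta-lactamase readout, cytotoxicity toward PR-UAS-bla HEK293T cells was measured by CellTiter-Glo luminescence following 16 hr compound incubation in 2% charcoal-stripped FBS medium.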

The nature of experiment [14]: qHTS assay to identify small molecule antagonists of the TGF-beta/Smad signaling pathway - cell viability counter screen (AID 1346824; active means well fitted curve in the direction sought with a large enough effect in the repeat runs; an effect the other way counts as inactive or inconclusive; further: nearly all actives have a fitted effect of over 50% in size). In outline:
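SBE-bla HEK 293T cells were plated overnight at 37 C, then given compounds in DMSO plus TGF-beta1 (added as 0.25 ng/mL solution) for 5 hr. After the bla read, CellTiter-Glo was added to the same wells and luminescence read after 30 min at room temperature.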

A short description of experiment [15]: qHTS assay to identify small molecule agonists of the TGF-beta/Smad signaling pathway - cell viability counter screen (AID 1346829; active means well fitted curve in the direction sought with a large enough effect in the repeat runs; an effect the other way counts as inactive or inconclusive; further: top concentration of the series differs between compounds; nearly all actives have a fitted effect of over 45% in size). Put shortly:
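SBE-bla HEK 293T cells plated overnight, compound exposure 5 hr at 37 C. Viability read in the same wells by CellTiter-Glo luminescence after 30 min at room temperature, following the beta-lactamase read.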

Experiment [16] in a line: qHTS assay to identify small molecule agonists of the TGF-beta/Smad signaling pathway (AID 1346859; active means well fitted activation curve with a large enough effect in the signal ratio in the repeat runs, not every such curve was filed as active; the % refers to the signal ratio; further: series mostly up to about 77 µM). In outline:
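After overnight seeding, SBE-bla HEK 293T cells are dosed with compounds in DMSO and kept 5 hr at 37 C, 5% CO2. LiveBLAzer-type FRET substrate is then applied for 2 hr at room temperature.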

Experiment [17] has as its target Thyrotropin-releasing hormone receptor (Homo sapiens) (UniProt P34981). Put plainly: qHTS assay to identify small molecule antagonists of the thyrotropin-releasing hormone receptor (TRHR) signaling pathway (AID 1346877; active means well fitted inhibition curve with a large enough effect in the repeat runs, not every such curve was filed as active; further: series mostly up to about 51 µM). In outline: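 In this cell-based calcium flux format, HEK293 cells expressing TRHR received test compound for 5 min before the agonist TRH (1 nM final). Dye loading lasted 2 h at 37 °C.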

Experiment [18] has the same target. Put plainly: qHTS assay to identify small molecule agonists of the thyrotropin-releasing hormone receptor (TRHR) signaling pathway (AID 1346891). Further: series mostly up to about 58 µM. Put shortly:
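Compounds were tested as agonists at 15 concentrations, in triplicate, on TRHR-Hek293 cells; calcium-sensitive dye fluorescence was recorded for 3 min following addition.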

Experiment [19] has as its target Androgen receptor (Homo sapiens) (UniProt P10275). Briefly: qHTS assay to identify small molecule agonists of the androgen receptor (AR) signaling pathway in the presence of an antagonist (AID 1259381). Further: nearly all actives have a fitted effect of over 15% in size. Further: potency means the concentration at half of the fitted maximal effect. Put shortly: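 Here, 15-concentration compound series were pin-transferred onto MDA-kb2 MMTV-luciferase cells already dosed with nilutamide (3.0uM final). After 16hr at 37C, ONE-Glo was added and luminescence read 30min later at room temperature.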

Experiment [20] deals with Estrogen receptor beta (Homo sapiens) (UniProt Q92731). Put plainly: qHTS assay to identify small molecule agonists of the estrogen receptor beta (ER-beta) signaling pathway (AID 1259377; active means well fitted activation curve with a large enough effect in the signal ratio in the repeat runs, not every such curve was filed as active; the % refers to the signal ratio). Put shortly:
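qHTS in ER-beta-UAS-bla HEK293T cells: 6 hr settling, then 16 hr compound at 37C, then LiveBLAzer substrate 2 h at RT before fluorescence reading.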

Thyrotropin-releasing hormone receptor (Homo sapiens), sequence (P34981 whole entry, looked up): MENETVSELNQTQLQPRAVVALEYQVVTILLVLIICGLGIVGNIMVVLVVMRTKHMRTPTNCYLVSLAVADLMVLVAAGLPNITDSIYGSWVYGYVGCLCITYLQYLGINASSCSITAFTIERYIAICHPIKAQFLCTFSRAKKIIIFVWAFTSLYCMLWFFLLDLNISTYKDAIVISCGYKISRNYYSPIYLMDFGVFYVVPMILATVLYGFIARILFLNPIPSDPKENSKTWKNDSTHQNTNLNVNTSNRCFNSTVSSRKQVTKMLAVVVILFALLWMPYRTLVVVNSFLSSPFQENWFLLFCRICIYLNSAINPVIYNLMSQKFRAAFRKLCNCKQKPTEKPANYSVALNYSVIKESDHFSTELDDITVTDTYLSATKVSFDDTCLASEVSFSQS
Progesterone receptor (Homo sapiens), sequence (P06401 whole entry, looked up): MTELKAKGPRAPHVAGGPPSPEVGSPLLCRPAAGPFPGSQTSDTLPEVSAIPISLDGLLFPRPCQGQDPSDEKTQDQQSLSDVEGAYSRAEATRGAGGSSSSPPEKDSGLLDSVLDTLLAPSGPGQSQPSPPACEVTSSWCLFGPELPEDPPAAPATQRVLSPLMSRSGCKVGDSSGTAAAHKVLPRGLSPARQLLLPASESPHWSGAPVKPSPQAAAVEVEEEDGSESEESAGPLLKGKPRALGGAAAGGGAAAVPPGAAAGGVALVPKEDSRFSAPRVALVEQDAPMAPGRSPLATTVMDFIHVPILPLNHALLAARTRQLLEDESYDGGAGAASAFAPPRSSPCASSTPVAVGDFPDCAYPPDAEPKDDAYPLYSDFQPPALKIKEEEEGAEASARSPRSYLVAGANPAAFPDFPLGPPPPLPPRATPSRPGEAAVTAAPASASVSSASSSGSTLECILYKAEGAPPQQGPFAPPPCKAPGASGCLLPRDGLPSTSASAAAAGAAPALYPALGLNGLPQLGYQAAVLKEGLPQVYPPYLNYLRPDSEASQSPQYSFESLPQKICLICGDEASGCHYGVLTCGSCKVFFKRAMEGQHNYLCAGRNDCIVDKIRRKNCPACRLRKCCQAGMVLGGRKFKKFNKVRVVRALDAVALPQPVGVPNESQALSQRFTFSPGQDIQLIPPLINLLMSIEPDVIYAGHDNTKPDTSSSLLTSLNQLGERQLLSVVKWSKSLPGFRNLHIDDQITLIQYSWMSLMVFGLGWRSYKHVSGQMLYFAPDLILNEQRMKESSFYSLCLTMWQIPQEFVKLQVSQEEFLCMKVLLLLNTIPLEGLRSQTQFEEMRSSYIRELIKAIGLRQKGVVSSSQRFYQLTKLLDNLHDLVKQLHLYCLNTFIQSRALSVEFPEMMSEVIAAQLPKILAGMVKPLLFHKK
Estrogen receptor beta (Homo sapiens), sequence (Q92731 whole entry, looked up): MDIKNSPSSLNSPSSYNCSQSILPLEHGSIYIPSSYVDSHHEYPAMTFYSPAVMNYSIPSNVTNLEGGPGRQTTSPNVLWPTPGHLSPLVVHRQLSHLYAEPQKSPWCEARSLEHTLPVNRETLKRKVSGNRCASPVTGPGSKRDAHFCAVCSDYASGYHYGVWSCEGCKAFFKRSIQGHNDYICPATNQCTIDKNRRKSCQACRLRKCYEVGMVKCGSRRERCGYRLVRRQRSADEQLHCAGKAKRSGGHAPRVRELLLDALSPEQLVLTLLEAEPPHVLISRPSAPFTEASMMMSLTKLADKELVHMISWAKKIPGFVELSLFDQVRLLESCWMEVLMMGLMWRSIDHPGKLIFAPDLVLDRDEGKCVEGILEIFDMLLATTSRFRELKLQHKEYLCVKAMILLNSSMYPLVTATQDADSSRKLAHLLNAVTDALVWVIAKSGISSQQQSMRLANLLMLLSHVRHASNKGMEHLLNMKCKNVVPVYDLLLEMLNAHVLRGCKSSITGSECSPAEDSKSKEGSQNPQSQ
Estrogen receptor (Homo sapiens), sequence (P03372 whole entry, looked up): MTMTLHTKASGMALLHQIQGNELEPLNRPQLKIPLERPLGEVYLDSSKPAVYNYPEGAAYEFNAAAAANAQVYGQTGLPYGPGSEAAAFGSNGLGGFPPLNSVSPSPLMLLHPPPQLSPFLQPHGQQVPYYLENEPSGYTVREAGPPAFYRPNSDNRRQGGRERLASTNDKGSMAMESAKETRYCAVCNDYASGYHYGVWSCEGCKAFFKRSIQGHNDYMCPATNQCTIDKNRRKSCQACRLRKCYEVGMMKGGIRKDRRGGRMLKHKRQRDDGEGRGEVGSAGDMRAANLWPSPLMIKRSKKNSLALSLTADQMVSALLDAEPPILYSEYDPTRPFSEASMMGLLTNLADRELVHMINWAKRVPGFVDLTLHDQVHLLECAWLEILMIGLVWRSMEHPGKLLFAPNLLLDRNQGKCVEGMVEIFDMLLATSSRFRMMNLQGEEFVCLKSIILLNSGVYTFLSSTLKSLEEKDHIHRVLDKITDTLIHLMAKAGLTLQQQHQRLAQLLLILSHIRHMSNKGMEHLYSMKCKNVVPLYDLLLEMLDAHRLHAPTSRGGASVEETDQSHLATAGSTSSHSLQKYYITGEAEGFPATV
Androgen receptor (Homo sapiens), sequence (P10275 whole entry, looked up): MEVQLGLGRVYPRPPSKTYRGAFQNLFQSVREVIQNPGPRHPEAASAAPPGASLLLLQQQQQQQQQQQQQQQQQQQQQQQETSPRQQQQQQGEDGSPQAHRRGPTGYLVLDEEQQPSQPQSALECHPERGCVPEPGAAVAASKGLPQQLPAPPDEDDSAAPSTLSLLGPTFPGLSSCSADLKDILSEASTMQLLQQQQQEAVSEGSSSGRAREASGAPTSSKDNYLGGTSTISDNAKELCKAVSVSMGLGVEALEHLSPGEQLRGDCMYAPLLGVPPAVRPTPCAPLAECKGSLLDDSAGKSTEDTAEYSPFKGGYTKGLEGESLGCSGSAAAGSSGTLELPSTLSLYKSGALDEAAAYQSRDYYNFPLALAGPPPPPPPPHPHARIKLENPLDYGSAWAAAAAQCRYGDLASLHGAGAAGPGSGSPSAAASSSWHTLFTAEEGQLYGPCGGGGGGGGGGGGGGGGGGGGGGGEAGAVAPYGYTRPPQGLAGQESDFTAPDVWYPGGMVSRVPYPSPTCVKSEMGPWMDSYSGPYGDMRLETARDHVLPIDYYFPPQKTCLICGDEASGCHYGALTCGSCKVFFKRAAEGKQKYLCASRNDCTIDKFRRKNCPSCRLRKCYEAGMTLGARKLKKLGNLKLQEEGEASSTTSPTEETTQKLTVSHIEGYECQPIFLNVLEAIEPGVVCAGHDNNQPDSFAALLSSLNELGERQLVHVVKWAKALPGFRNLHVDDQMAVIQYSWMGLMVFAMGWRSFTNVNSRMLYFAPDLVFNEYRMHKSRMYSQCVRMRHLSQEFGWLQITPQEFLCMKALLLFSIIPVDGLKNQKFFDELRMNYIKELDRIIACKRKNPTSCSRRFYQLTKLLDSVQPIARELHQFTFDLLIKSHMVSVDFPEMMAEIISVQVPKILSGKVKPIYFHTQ

`CC(CO)(CO)[N+](=O)[O-]`: the Potency result in [1], in experiment [2], in experiment [3], in experiment [4], in experiment [9] and in [10] was “inactive” each time. The Potency entry in experiment [11], in [12], in experiment [13] and in [18] was “inactive” each time. For the same molecule, the molecule was called inactive in [5], in [6], in [7], in [8], in [14] and in experiment [15]. Further, the molecule was classed as inactive in [16] and in [17].

For `CC1=CCC(O)(C(C)C)CC1` (stereo not drawn), the Potency entry in experiment [1], in experiment [2], in experiment [3], in experiment [4], in experiment [9] and in experiment [10] was “inactive” in each case. In addition, the Potency entry in [12], in [13] and in [18] was “inactive” throughout. Further, the call in experiment [5], in [6], in [7], in [8], in experiment [14] and in experiment [16] was inactive. Further, the call in [17] was inactive.

On to `C[C@@H]1C[C@H]2[C@@H]3C[C@H](F)C4=CC(=O)C(Cl)=C[C@]4(C)[C@@]3(F)[C@@H](O)C[C@]2(C)[C@@]1(O)C(=O)CO`, for which the Potency in experiment [1] was 18.8 µM (active); in [19], 0.0047 µM (active). Moreover, the Potency result in experiment [3], in experiment [4], in experiment [9], in experiment [12] and in [18] was “inactive” throughout. The outcome in experiment [5], in [6], in experiment [8], in [14], in [16] and in [17] was inactive.

For `CCCC[N+](C)(CCCC)CCCC`, the Potency result in [1], in experiment [20], in [4], in experiment [9], in experiment [10] and in [11] was “inactive” in each case. Moreover, the Potency result in experiment [12] and in experiment [13] was “inactive” in each case. The molecule was called inactive in experiment [5], in [6], in experiment [7], in experiment [8], in experiment [14] and in experiment [16].

Regarding `C=CCCCCCCCCC(=O)OCC`, the Potency entry in experiment [1], in experiment [20], in experiment [2], in [4], in [9] and in [11] was “inactive” each time. In addition, the Potency result in experiment [12] and in experiment [13] was “inactive” each time. Further, the outcome in experiment [6], in experiment [7], in [8], in [14], in experiment [15] and in [16] was inactive.

Consider `N[C@H](C(=O)O)[C@@H](O)c1ccc(O)c(O)c1`, for which the Potency result in [1], in experiment [20], in [2], in experiment [4], in experiment [9] and in experiment [11] was “inactive” in each case. Further, the Potency entry in experiment [12], in experiment [13] and in experiment [18] was “inactive” each time. For the same molecule, the result in [6], in experiment [7], in experiment [8], in [14], in experiment [15] and in experiment [16] was inactive. Further, the result in experiment [17] was inactive.

Consider `CCCCS(=O)(=O)N[C@@H](Cc1ccc(OCCCCC2CCNCC2)cc1)C(=O)O`, for which the Potency result in experiment [1], in experiment [3], in experiment [4], in experiment [19], in [9] and in experiment [10] was “inactive” throughout. In addition, the Potency result in experiment [11], in experiment [12], in experiment [13] and in [18] was “inactive” throughout. Besides, the molecule was classed as inactive in experiment [5], in experiment [6], in [7], in experiment [8], in [14] and in experiment [15]. The call in experiment [16] was inactive.

As for `O=C(O)c1cn(C2CC2)c2cc(N3CCNCC3)c(F)cc2c1=O`, the Potency result in [1], in [20], in experiment [3], in experiment [4], in [9] and in experiment [10] was “inactive” in each case. Further, the Potency entry in experiment [11], in experiment [12] and in experiment [13] was “inactive” throughout. For the same molecule, the outcome in [6], in experiment [7], in [8], in experiment [14], in experiment [15] and in experiment [16] was inactive.

The record behind these values is PubChem BioAssay (Tox21).
